This passage reports INHIBITION results from ChEMBL document CHEMBL4513216, “Probing the Open Global Health Chemical Diversity Library for Multistage-Active Starting Points for Next-Generation Antimalarials” (ACS Infect Dis, 2020).

The campaign covered roughly 69,000 compounds. About 8,600 (12%) showed an effect of 50% or more. The full list was thinned out, with strong results kept by preference.

In the assay the test system is Plasmodium berghei. In words: Screen against P. berghei liver stage (PbLuc), transformed with Luciferase, at 10uM. The settings on record: tested at 10 uM. The class given is functional, HepG2.
With `CC(C)c1nc(CN2CCCN(c3nccs3)CC2)no1`, the INHIBITION turned out to be 25.4%.
For `CNC(=O)c1cc2c(nc1NCC1CC1)CCN(CC1CC1)CC2` the value was 8.67%; for `c1ccc(Cn2ccnc2CN2CCCC2c2noc(C3CC3)n2)cc1` (centres undefined), 18.6%.
In the case of `O=C(Cc1ccc(O)c(Cl)c1)N1CCCCC1CCn1cccn1` (centres undefined), the INHIBITION came out at 60.1%.
For `CN(Cc1nnn(CC2CC2)n1)C(=O)c1ccccc1` the value was 1.74%; for `Cc1csc(C2CCCN(C(=O)c3c(C)nn4cccnc34)C2)n1` (centres undefined), -2.53%.
With `c1cncc(NCCNC2CCSC2)c1` (centres undefined), the INHIBITION turned out to be 29.7%.
Regarding `CCc1cccc(NC(=O)N2CCn3cnc(COC)c3C2)c1`, the INHIBITION worked out at -2.35%.
For `O=C1CC[C@H]2[C@H](CCN2C(=O)c2ccc[nH]2)N1CCN1CCOCC1` the value was -14.4%; for `CC(C)N(C(=O)CN(C)C1CCc2ccccc21)C(C)C` (centres undefined), -30.96%; for `CCC1C=CCN1C(=O)c1cc(COc2ccccc2OC)[nH]n1` (centres undefined), -2.39%.
Regarding `CNC(=O)CN1CCC(CN(C)Cc2ccncc2Cl)CC1`, the INHIBITION amounted to -22.1%.
For `c1cnc(-c2cnc(N3CCSCC3)nc2C2CCCO2)cn1` (centres undefined) the value was 27.9%.
For `Cc1nn(CC(=O)N2CCC3(CN(C)C(=O)O3)C2)c(=O)c2ccccc12` (centres undefined) the value was 15.4%; for `CCc1oc(C(=O)N2CCC(N(CC)C(C)=O)C2)cc1CN(CC)CC` (centres undefined), 19.4%; for `CNC(=O)NC(=O)CCN1CCOC(c2ccc(Br)cc2)C1` (centres undefined), -65.1%.
For `CC(c1nnc(-c2cccs2)o1)N1CCc2cncnc2C1` (centres undefined) the value was -18.5%; for `CCc1cc(OC)c(OC)cc1C(=O)Nc1cccnc1`, 22.6%.
As for `Cc1nn(-c2ccccc2)cc1C(=O)N1CCCC(n2cccn2)C1` (centres undefined), the INHIBITION is on record as 66.4%.
Consider `Cc1cccc(CN2CC[C@H]3[C@H]2CCN3Cc2cnn(C)c2)n1`, for which the INHIBITION is given as 51.6%.
`Cc1cnc(CN2CCC(N(C)Cc3nnc(C4CC4)n3C)C2)cn1` (centres undefined): the INHIBITION came to 27.5%.
Regarding `O=C(O)c1cc(S(=O)(=O)N2CCOc3ccccc32)ccc1Br`, the INHIBITION is reported as 2.7%.
Then `Cc1nn(C)cc1CN1CCc2nc(-c3cccnc3)nc(O)c2C1`, with 38.8%; and `Cc1ccc(=O)n(CC2(O)CCN(Cc3cccs3)CC2)n1`, with -20.2%; and `CCOCC1c2c(ncn2C)CCN1C(=O)c1ccoc1` (centres undefined), with -3.17%.
Regarding `Clc1ccc(C2(CNC3=NCCN3)CCCC2)cc1`, the INHIBITION came to 68.2%.
For the molecule `Cc1nn(C)cc1CN(C)C(=O)c1ccccn1`, the INHIBITION is reported as 8.7%.
Then `CC(C)c1nc(C2CCCN2Cc2cc(=O)n(C)c(=O)n2C)no1` (centres undefined), with 33.8%.
Regarding `CCCSc1ncc(CN(C)CCN2CCCCC2)cn1`, the INHIBITION is given as 32.3%.
Turning to `Cc1cnc(C(=O)N[C@H]2CN(CCS(C)(=O)=O)C[C@@H]2C2CC2)cn1`, the INHIBITION was 53.9%.
For `Cc1cc(S(C)(=O)=O)c(C)c(S(=O)(=O)N2CCN(C)CC2)c1` the value was 31.9%; for `N#CC1CCCN(S(=O)(=O)c2ccc(C(=O)NCC(F)F)cc2)C1` (centres undefined), 49.2%; for `Cc1ccc(C(C)NCc2c(C(C)C)nn(C)c2N2CCOCC2)o1` (centres undefined), 7.27%.
For `CC(C)NC(=O)N1CCC2(CC1)Cc1ccccc1CNC2=O`, the INHIBITION is reported as 29.5%.
Then `COc1ncc(CN2C[C@@H]3C[C@@H](O)CN3C[C@@H]2Cc2ccccc2)cn1`, with 33.8%; and `CN1CCN(Cc2ccccc2CNC(=O)c2ccc(Cl)cc2F)CC1`, with 55.4%; and `Cc1nc(CN(C)C2CCN(CC3CCC3)C2)no1` (centres undefined), with 18.2%.
For `Cc1ccccc1CNC(=O)CNc1ccc(OC2CCOC2)cc1` (centres undefined) the value was -6.97%.
Consider `O=C(NCc1nncn1C1CCCCC1)C1COc2ccccc2C1` (centres undefined), for which the INHIBITION worked out at 32.4%.
For `Cc1cnn(CCNCC(O)COc2ccc(Cl)cc2)c1` (centres undefined) the value was 45.8%.
In the case of `CC(C)C(=O)N1CCCC1c1nc(N(C)C)ncc1-c1ccc(Cl)cc1` (centres undefined), the INHIBITION is listed as 26.7%.
Then `O=C(c1cccnc1)N1CCOCC2(CCN(c3ncccn3)C2)C1` (centres undefined), with -62.6%.
For `Cc1cc(NC2CCC(=O)N(C)C2)n2nccc2n1` (centres undefined), the INHIBITION is -41.8%.
`O=C(NCc1cn2c(n1)CN(CC1CCOCC1)CC2)C1CCC1`: the INHIBITION was 60.2%.
For `COCCN1C(=O)[C@]2(CC[C@@H]3CN(Cc4ccccc4F)C[C@@H]32)N=C1C` the value was 14.9%.
With `COc1ncccc1CNC(=O)Nc1ccc(N(C)C)nc1`, the INHIBITION is recorded as 15.6%.
For the molecule `Cc1cc(-c2cnc(N(C)C)nc2C2CCCCN2C(=O)C2CC2)on1` (centres undefined), the INHIBITION is reported as -11.59%.
For `COc1cc2ncn(Cc3ncc[nH]3)c(=O)c2cc1OC` the value was 64.1%; for `CN(Cc1cnn(C)c1)C(=O)NCc1ccc2c(c1)OCCO2`, -26.85%; for `O=C(CN1CCCC(c2ccn[nH]2)C1)Nc1nncs1` (centres undefined), 56.3%.
On to `O=C(Nc1ccc(-n2cccn2)cc1)N1C[C@H](O)[C@@H](N2CCOCC2)C1`, for which the INHIBITION stood at 44.3%.
For the molecule `O=C(CC1CC1)N1CCCC2(CCC(=O)N2CC2CC2)CC1` (centres undefined), the INHIBITION was 6.27%.
For `c1cncc(-c2nnc([C@H]3CCN(CC4CCCCC4)C3)o2)c1` the value was 55.9%.
For `CCc1ncncc1C(=O)NCCNc1ncnc2sccc12` the value was 41.3%.
Then `CC(C)n1nc(CN(C)C)c2c1CN(C(=O)CC1CC1)CC2`, with 61.5%; and `c1ccc(-c2nnn3c2COC(CNCc2ccccn2)C3)cc1` (centres undefined), with 51.2%.
Regarding `Cc1nc(-c2nnc[nH]2)sc1C(=O)N1CCCC1c1ccsc1` (centres undefined), the INHIBITION is given as 72.5%.
In the case of `CN(C)C(=O)c1cn[nH]c1C1CCCN1Cc1c[nH]cn1` (centres undefined), the INHIBITION is on record as 18.4%.
Then `Cc1nc(-c2cccs2)ccc1C(=O)N1CCN(CC(C)O)CC1` (centres undefined), with 55.4%.
Regarding `CCN1CCc2cc(-c3cncn3CCNC3CCS(=O)(=O)C3)ccc21` (centres undefined), the INHIBITION turned out to be 27.6%.
As to `CCOC(=O)[C@]12CCCN(Cc3ccco3)C[C@H]1CN(CCN(C)C)C2`, the INHIBITION is reported as -0.182%.
Then `Cc1cnc2c(c1NCc1ccc(F)cc1)c(=O)n(C)c(=O)n2C`, with 51.2%; and `Cc1ccc(N2CC[C@H]3O[C@@H](C(=O)NCc4ccco4)CC[C@H]32)nn1`, with 21.6%.
As for `O=C1NCCCc2[nH]c(C3CCCN(C(=O)C4CC4)C3)nc21` (centres undefined), the INHIBITION is 26.8%.
For `O=C(CCCn1nnc(-c2ccc(F)cc2)n1)N1CCOCC(CO)C1` (centres undefined) the value was 52%; for `OCCNC1CCc2cc3c(cc21)OCCO3` (centres undefined), 55.1%.
For `CCn1cc(Br)c(C(=O)NCc2ccccc2)n1` the value was 17%; for `CN(C)C(=O)CN1CCC2(CC1)COc1ccccc1S(=O)(=O)N(C)C2`, 17.4%; for `COc1cc2c(cc1CNC(=O)Cc1cc(C)on1)OC(C)C2` (centres undefined), 47.4%.
For the molecule `CC(C)n1ncc2c1NC(=O)CC21C(=O)Nc2c(Cl)cc(Cl)cc21` (centres undefined), the INHIBITION is listed as -35.5%.
For `CC(C)Nc1nc(N2CCCC2)nc2c1CN(S(C)(=O)=O)CC2` the value was -29%; for `CCOc1ccc(N2CCCN=C2NC(=O)c2ccc(OC)cc2)cc1`, -8.07%; for `O=C(Nc1ccccc1F)C1CSCN1C(=O)CCc1ccco1` (centres undefined), -39.2%.
On to `Cc1ccnc(NC(=O)c2ccc(Cl)o2)c1`, for which the INHIBITION is on record as 32.4%.
For `Cc1ccc(CN(C)C(=O)CN2CCOC(Cn3cccn3)C2)o1` (centres undefined) the value was 11.6%; for `CC(C)(C)OC(=O)N1CCC(C(=O)NCc2ccccc2)C1` (centres undefined), -10.3%.
For `CC(O)CN1CCC(CNCc2ccc(OC(F)(F)F)cc2)CC1` (centres undefined) the value was 44.7%; for `O=C(c1ccc(F)c(F)c1)N1CCC(Cn2cc(CO)nn2)CC1`, 33.4%.
Then `c1cnn(CCCO[C@@H]2CC[C@H]3[C@H]2OCCN3CC2CC2)c1`, with 53%; and `Cn1cc(C2CCCN2C(=O)c2cnc(-c3ccco3)s2)cn1` (centres undefined), with 23.6%.
For the molecule `CC(C)(C)C(=O)N1CCCC(c2ncncc2-c2ccncc2)C1` (centres undefined), the INHIBITION is recorded as 49.6%.
Regarding `O=C(N1CCCC1)N1CCN(Cc2cccnc2)c2ncccc2C1`, the INHIBITION is recorded as 31.2%.
Then `Cc1nnc2n1CCN(C(=O)c1ccc(Cn3cccc3)cc1)C2`, with -18.52%; and `COc1ccc(CS(=O)(=O)CC(=O)NCc2ccccc2F)cc1F`, with 40.3%.
As for `CCOCC1CN(Cc2cnn(C)c2)Cc2ncn(C)c21` (centres undefined), the INHIBITION was 36.9%.
On to `CC(Cn1cccn1)NC(=O)NCc1ccnc(OC2CCCC2)c1` (centres undefined), for which the INHIBITION was 23.5%.
Consider `CCN(CC)CC(=O)N1CCCCC1c1nc(C)cs1` (centres undefined), for which the INHIBITION is recorded as -67.3%.
On to `Cc1nnc([C@@]23CCO[C@@H]2CCN(Cc2nccs2)C3)o1`, for which the INHIBITION is 37.6%.
For `CC(C)(C(=O)NCC1CCN(Cc2ccccn2)C1)c1ccccc1` (centres undefined) the value was 49.2%; for `CC1CC(=O)c2cc(C(=O)N3CCOCC3)c(=O)[nH]c2C1` (centres undefined), 13.9%; for `O=S(=O)(C1CC1)N1C[C@H]2CCC[C@@]2(COc2ccccn2)C1`, 0.79%.
Consider `CC(C)Oc1ncccc1CNC(=O)N1CCC1c1ccccc1` (centres undefined), for which the INHIBITION amounted to 52%.
Then `COc1c(CNCC(O)COc2ccc3c(c2)OCO3)c(C)nn1C` (centres undefined), with 21.5%.
For `COCC(=O)N1CC[C@H]2[C@H]1CCN2CC(C)C` the value was 52.6%; for `COc1c(C)cnc(CN2CCOC(CNc3cccnn3)C2)c1C` (centres undefined), 9.54%.
In the case of `NC(=O)c1cc(C2CCCN(C(=O)CCc3ccsc3)C2)n[nH]1` (centres undefined), the INHIBITION came to 56.6%.
On to `O=C(NCc1nnc2ccccn12)N1CCc2sccc2C1`, for which the INHIBITION came out at -27.6%.
For `N#CCCN(CCC#N)C(=O)c1ccc(OCC2CC2)cc1` the value was -77.9%.
As to `O=C(c1cscn1)N1C[C@H]2CCC[C@@]2(COCc2ccccn2)C1`, the INHIBITION was found to be 64.7%.
Take `Cc1cc(C(=O)NCC(C)N2CCc3ccccc32)on1` (centres undefined): the INHIBITION was determined as -25.9%.
Then `CN1CCN(Cc2c(-c3ccco3)[nH]c3ncccc23)CC1`, with -0.371%; and `Cc1nn(C)cc1-c1nn2c(C(F)(F)F)nnc2s1`, with -15.2%.
With `CC(C)(O)CN1CCN(C(=O)c2cccn2Cc2ccncc2)CC1`, the INHIBITION is given as 19.2%.
Consider `COc1ccc(COCC(O)CSc2ccc(NC(C)=O)cc2)cc1` (centres undefined), for which the INHIBITION is reported as 5.75%.
